Assay results as given in ChEMBL document CHEMBL4513216, “Probing the Open Global Health Chemical Diversity Library for Multistage-Active Starting Points for Next-Generation Antimalarials” (ACS Infect Dis, 2020).
Among all 69,000 compounds or so, about 8,600 (12%) showed an effect of 50% or more. The sample holds strong results, similar compounds and a random draw of the others, so the mix is not that of the screen.

These compounds were tested on Plasmodium berghei (assay: Screen against P. berghei liver stage (PbLuc), transformed with Luciferase, at 10uM). Conditions: tested at 10 uM.
Type: functional, HepG2

Row | SMILES | INHIBITION
1 | CN(Cc1ccco1)C[C@H]1OC[C@@H]2CCN(Cc3cccs3)C[C@@H]21 | 25.4%
2 | Cc1nc(C2(O)CCCNCC2)sc1CCOc1ccc(Cl)cc1 (stereo not drawn) | 73.9%
3 | CN1CCOC(CNCc2c(Cl)nc3ccccn23)C1 (stereo not drawn) | -2.43%
4 | Cc1ccc(C(CNC(=O)Cc2nc3ncccn3n2)N(C)C)cc1 (stereo not drawn) | 56.8%
5 | Cc1ccccc1C1CCCN1C(=O)CN1CC2(CCNCC2)OC1=O (stereo not drawn) | 50.1%
6 | CCNc1nc2cn(-c3ccc(C)c(C)c3)c(=O)c-2c[nH]1 | -31.1%
7 | CCN(CCO)Cc1cn(-c2cccc(F)c2)nc1-c1ccc(C)o1 | 25.7%
8 | CCN(C(=O)c1nc2c(s1)CCCN2S(C)(=O)=O)C(C)C | 4.68%
9 | CC(C)N(C)CC(=O)N(C)C(c1cccc(F)c1)c1ccccn1 (stereo not drawn) | -55.4%
10 | CN(C)CC(=O)N1Cc2cc(N(C)C)ccc2C1c1cnco1 (stereo not drawn) | 33.4%
11 | CN(Cc1cccc(F)c1)S(=O)(=O)N1CCOCC1 | -26.1%
12 | COCCCNC(=O)c1ccccc1-n1cc(CN(C)C)cn1 | 20.8%
13 | Cc1nnc(Nc2cccc(C3CCN(CCO)CC3)n2)s1 | 13.6%
14 | OCc1nnc2n1CCN(c1cnccn1)C2 | 28.5%
15 | Cc1ccc(CN2Cc3ccnn3CC(C(=O)NCC3CC3)C2)o1 (stereo not drawn) | -31%
16 | Cc1ccc(C2CN(C(=O)NCc3nnc4ccccn34)CCO2)o1 (stereo not drawn) | 61.3%
17 | COc1cc(CNCCC(N)=O)c2c(c1)CC(C)O2 (stereo not drawn) | 49.4%
18 | CN1C(=O)CC(c2cnn(C)c2)C12CCN(CC1CCOCC1)CC2 (stereo not drawn) | -9.74%
19 | CN(C)C(=O)COCc1cncc2c1CCN(Cc1cnn(C)c1)C2 | 23.5%
20 | CN1CCN(Cc2cnc3n2CCN(C(=O)c2ccoc2)C3)CC1 | 59%
21 | c1coc(CN2CCO[C@H]3[C@H](OCC4CC4)CC[C@@H]32)c1 | -2.27%
22 | Cc1nc(CN2CC3(CCN(c4ncc(F)cn4)C3)CC2=O)cs1 (stereo not drawn) | -30%

Row | SMILES | INHIBITION
23 | CCOc1ccc(NC(=O)N2CCNC(=O)C2)c(C(F)(F)F)c1 | 40.2%
24 | COc1ccccc1CN1C[C@@H](F)[C@@H](OCc2nc3cnccc3[nH]2)C1 | -25.2%
25 | CC1CCCN(Cc2c(C3CC3)[nH]c3ncccc23)C1 (stereo not drawn) | 19.6%
26 | Cn1cc(CNC2CCCOc3c2ccc2ccccc32)cn1 (stereo not drawn) | -28.7%
27 | CCC(C)Oc1ccc(CNCCNC(C)=O)cc1Cl (stereo not drawn) | 60.2%
28 | CC(=O)c1cc(CN2C[C@@H]3CC[C@H]2CN(S(C)(=O)=O)C3)cs1 | -52.2%
29 | Cc1nccc(N2CCCC(C)(c3[nH]ncc3C(N)=O)C2)n1 (stereo not drawn) | -7.66%
30 | Cc1nnc(CN(C)C2CCN(CCc3ccccn3)CC2)o1 | 21.5%
31 | Cc1ccc(-n2nnc(C(=O)NCC3(CO)CC3)c2C2CC2)cc1 | 33.3%
32 | Cc1cc(N2CCCN(C(=O)Cc3ccc(O)c(Cl)c3)CC2)ccn1 | 65.1%
33 | Cc1nc(C2(O)CCCNCC2)sc1CCOc1ccc(F)cc1 (stereo not drawn) | 47.2%
34 | CCN1C(=O)CCC12CCCN(Cc1nccs1)CC2 (stereo not drawn) | 59.7%
35 | Cc1cccc2nc(CN3CCC(N4CCN(C)C4=O)CC3)cn12 | -54.1%
36 | Cc1csc(N2CCN(Cc3cccnc3)CC2C)n1 (stereo not drawn) | 61.8%
37 | O=C(NCc1cc[nH]n1)NC1CCCN(c2ncccn2)C1 (stereo not drawn) | -0.79%
38 | Cc1nn(C)c2c(NCc3cccnc3)nc(C3CC3)nc12 | 35.1%
39 | CCCC(=O)Nc1cccc([C@H]2C[C@@H](NC(C)=O)CCO2)c1 | 33.85%
40 | c1ncn(CC2CN(Cc3ccc4c(c3)OCCO4)CCO2)n1 (stereo not drawn) | 17.4%
41 | CCNc1cc2c(nn1)CCN(C(=O)c1ccsc1)C2 | 37.8%
42 | CCC(C)N(Cc1cccnc1)C(=O)c1ncccc1O (stereo not drawn) | 39.9%
43 | Cn1c(N)c2c(=O)n(C)c(-c3ccc(Cl)cc3)cc2c(C#N)c1=O | -26.3%
44 | O=C(c1cc(F)cc(Cl)c1)N1C[C@H]2CC[C@@H](C1)N(Cc1ccccc1)C2 | -31.3%

Row | SMILES | INHIBITION
45 | O=C(Cc1ccccc1F)N1C[C@@H]2COC[C@]2(COc2cccnc2)C1 | 39.2%
46 | CC(C)OCCCN(Cc1ccncc1)Cc1cc(F)ccc1F | -16.5%
47 | Cc1ccc(C(=O)NCCCN(C)S(C)(=O)=O)cc1-n1cccc1 | 12.9%
48 | CC(C)COCCNC1CCN(c2ccccn2)CC1 | 41.4%
49 | O=C(c1cccs1)N1CCC2(C1)c1ccccc1S(=O)(=O)N2CC1CC1 (stereo not drawn) | 51.2%
50 | CCn1nccc1CNC(=O)C1CCCO1 (stereo not drawn) | 17%
51 | O=C1CC(c2ccc(C(=O)O)cc2)c2c(sc3c2CCCC3)N1 (stereo not drawn) | 89.3%
52 | CCC(C(=O)N(C)CCC1=CCN(C)CC1)c1ccccc1 (stereo not drawn) | 24%
53 | COCC(=O)N1CCC2(CC1)COCCN2Cc1ccc(F)cc1 | 26.4%
54 | CN(C)c1ncc(CNC(=O)Nc2ccc(C(F)(F)F)cc2)n1C | 78.6%
55 | Cn1ccnc1CN1C[C@H](N2CCOCC2)[C@@H]2OCCC[C@@H]21 | 37.8%
56 | COc1c(CNCc2ccc(CN(C)C)cc2)c(C)nn1C | -15.8%
57 | CN(C)c1ncc(NC(=O)N2CCC(CN3CCCC3)C2)cn1 (stereo not drawn) | -45%
58 | N#CCCN(Cc1ccco1)C(=O)C1CCCc2ccccc21 (stereo not drawn) | 24.2%
59 | CC(C)OC(=O)CNC(=O)Nc1ccc(-c2nc(C(C)C)no2)cc1 | -17.8%
60 | COc1ccc(C2CCCN2S(=O)(=O)c2cc(F)ccc2F)cc1 (stereo not drawn) | 62.6%
61 | Cc1nc2ncc3c(=O)n(C)ccc3n2n1 | 0.647%
62 | COC(=O)c1cccc(C(=O)NCc2ccco2)n1 | 41.6%
63 | Cc1csc(CN2CCC[C@]3(C[C@H](Oc4ccccn4)CO3)C2)n1 | 35.1%
64 | CCCC(=O)N1CCC(c2nc(O)c3c(n2)CCN(C2CCCC2)C3)C1 (stereo not drawn) | 17.1%
65 | NCCC(Cc1ccccc1)c1ccco1 (stereo not drawn) | 36.1%
66 | NCC(=O)N1CCCC(c2cncc(Nc3ncccn3)n2)C1 (stereo not drawn) | 51.7%

Row | SMILES | INHIBITION
67 | Cc1cc(=O)[nH]c(=O)n1-c1cccc(Cl)c1Cl | 17.1%
68 | COc1cc(C(=O)N(Cc2cnn(C)c2)C(C)C)ccc1OC(C)C | 27.8%
69 | O=C(CN1CCCCC1Cn1cncn1)Nc1ccncc1 (stereo not drawn) | 23.2%
70 | COCC(=O)NCc1cc(=O)n2c(n1)CN(CC1CCOC1)CCC2 (stereo not drawn) | 37.5%
71 | CCc1cnc2c(c1Nc1ccccc1OC)c(=O)n(C)c(=O)n2C | 15.4%
72 | COCCN1CCc2ncnc(OC(C)C)c2CC1 | 37.5%
73 | O=C(CCOc1ccc(Br)cc1)N1CCN(c2cnccn2)CC1 | 43.2%
74 | CCn1ncc2[nH]c(-c3cc(OC)c(OC)cc3OC)nc21 | 26.5%
75 | Cc1ncc2c(c1CNC(=O)C1(C)CCCCO1)CCNC2 (stereo not drawn) | 36.9%
76 | Cc1nc(C)c(Cn2ccnc2-c2cc(CN(C)C)cs2)s1 | 30.9%
77 | c1ccc(Oc2nccc3occc23)c(CN2CCCCC2)c1 | 48.8%
78 | CNC(=O)[C@@H]1C[C@@H](N)CN1C1CCN(c2ccccc2F)CC1 | 61%
79 | Cc1ccc(S(=O)(=O)Nc2ccc(-n3cccc3C(=O)O)c(C)c2)s1 | -3.16%
80 | COCCC(=O)N1CC2(CCN(Cc3ccoc3)C2)C1 | 54.6%
81 | CCCOc1ccc(C(=O)N2CCN3CCNC(=O)C3C2)cc1Cl (stereo not drawn) | 18.7%
82 | CN(Cc1ccc(C#N)cc1)C(=O)c1ccn(C)c(=O)c1 | 33.4%
83 | CN(c1nc(Cn2cc(Br)ccc2=O)cs1)C1CC1 | 0%
84 | Cc1noc(C)c1-c1cncc(C2CCCN2Cc2nccs2)n1 (stereo not drawn) | 15.9%
85 | COc1ccc(-n2ccc(C(=O)NCCN3CCC(C)CC3)n2)cc1 | 38.8%
86 | CC(=O)N1CCc2[nH]cnc2C12CCN(C(=O)CCn1cccn1)CC2 | 35.2%
87 | COc1nn(C)c2c1CCCN(C(=O)COc1ccccc1)C2 | -15.7%
88 | CC(Cn1cccn1)NC(=O)NCc1ccc(S(C)(=O)=O)cc1 (stereo not drawn) | 19.5%

Row | SMILES | INHIBITION
89 | O=C(c1cccnc1N1CCCC1)N1CCOC(c2ccccc2)C1 (stereo not drawn) | -30.2%
90 | CCN1CC(COc2ccc(OC)cc2)Oc2ccncc2S1(=O)=O (stereo not drawn) | -10.3%
91 | COCCNc1nc(C)nc2c1CCN(CC1CCC(N)CC1)CC2 (stereo not drawn) | 26.6%
92 | CCC1=NC(SCC(=O)c2ccc(C)cc2)c2cc(CC)sc2N1 (stereo not drawn) | 39.1%
93 | CC(=O)N1CCCC(C(=O)NCCOc2cc(C)cc(C)c2)C1 (stereo not drawn) | -33.7%
94 | CCC(CNC(=O)NC1CCN(C)CC1)Oc1ccccc1Cl (stereo not drawn) | 89.6%
95 | Cc1noc(C(C)C)c1C(=O)NCCCN1CCC(C)CC1 | -12.1%
96 | CS(=O)(=O)CCC(=O)Nc1nccn1Cc1ccccc1Cl | 53.5%
97 | Cc1ccnn1CC(=O)N(C)Cc1cnn(-c2ccccc2)c1 | 50.8%
98 | CNc1cccc(C2CCCN(C(=O)c3ccncc3)C2)n1 (stereo not drawn) | 42.1%
99 | CNc1ccnc(N2CC[C@@](O)(C3CCOCC3)[C@H](C)C2)n1 | 59.3%
100 | CNC(=O)C1CN(C(=O)c2ccccc2)Cc2cn(C)nc21 (stereo not drawn) | 18.9%
101 | COc1ccc(-c2cc(C3(O)CCN(C)CC3)on2)cc1 | 19.3%
102 | COc1ccc(CNCc2nnc3n2CC(C(F)(F)F)CC3)cc1 (stereo not drawn) | 27.5%
103 | Cc1ccccc1C(C)NC(=O)c1ccc(=O)n(C)c1 (stereo not drawn) | 25.5%
104 | CC(C)Nc1cccc(CNC(=O)N2CCC(N3CC=CC3)C2)c1 (stereo not drawn) | 19.4%
105 | COC(=O)c1cccc(CNC(=O)NCCC(F)(F)F)c1 | 41.4%
106 | O=C(c1ccc(F)cc1)N1CCN2C[C@H](OCc3cccnc3)C[C@H]2C1 | 82.3%
107 | CCc1nc(C2CCCN2Cc2nccn2CC(F)(F)F)no1 (stereo not drawn) | 28.8%
108 | CCOc1cc(CNC(=O)NC2CC=CC2)ccc1OC(F)F | 23.9%
